Sampled rows, rich in hits. Any-hit rate of the full collection: about 5.7%.
HT1080-NT tox – kills 2HG-producing HT-1080-NT fibrosarcoma cells. 360,000 tested, 1.6% active. HT-1080-NT fibrosarcoma viability, CellTiter-Glo ATP luminescence, 48 h. Potency, µM (top dose mostly 46.1 µM), without a hit: top-dose activity, negative = less viability, usual class: cytotoxic;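 further: NT is the 2HG producing partner of a matched IDH1 knockdown line; 0% = DMSO-treated cells and -100% = media-only wells without cells; nearly all actives have a fitted effect of over 55% in size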
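Viability of the 2HG-overproducing fibrosarcoma line after 48 hours of compound exposure at 37 degrees C was determined by luminescence with CellTiter-Glo, and concentration-effect curves were then fitted and categorized.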
KB-V1 cytotox – kills drug-selected multidrug resistant KB-V1 cells; KB-V1 MDR cells viability, CellTiter-Glo, 72 h; Potency, µM (doses to about 46.1 µM), most hits filed as cytotoxic; 400,000 tested, 3.4% active; AID 1347076; further: nearly all actives have a fitted effect of over 60% in size
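KB-V1, DMEM (no phenol red) + 10% FBS; cpd pin-transferred, titration series; 72 h, 37 degrees C; CellTiter-Glo, luminescence. Data normalized, curve-fit.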
KB-3-1 tox – KB-3-1 parental cell cytotoxicity. KB-3-1 viability, CellTiter-Glo ATP luminescence, 72 h. Potency, µM (top dose mostly 46.1 µM), usual class: cytotoxic. 400,000 tested, 1.4% active. AID 1347075; further: nearly all actives have a fitted effect of over 60% in size
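Luminescent ATP read-out (CellTiter-Glo) measures survival of drug-naive KB-3-1 cells after 72 h compound exposure at 37 °C. Titration series was screened from lowest to highest concentration, with DMSO vehicle plates as background controls.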
HT1080 IDH1KD tx – toxicity to HT-1080 IDH1 knockdown cells (counter line). HT-1080 IDH1 knockdown viability, ATP luminescence, 48 h. Potency, µM (highest dose often 46.1 µM), inactives show top-dose activity, negative = toxicity, actives largely listed as cytotoxic. 360,000 tested, 2% active. AID 686971;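 further: 0% = DMSO wells and -100% = cell-free medium wells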
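HT-1080-IDH1KD cells (IDH1 knocked down), 750/well in RPMI with 5% FBS, treated with compound 48 h at 37 degrees C. Viability by CellTiter-Glo luminescence, normalised to DMSO and no-cell wells; concentration-response curves classed.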
Active calls of the source: *; i = inactive; ? = inconclusive; . = not tested or not shown. The call rests on the fitted dose curve; in most records, active means well fitted curve in the direction sought with a large enough effect; inconclusive means small, poorly fitted or top-dose-only effect, or another doubt; inactive means no such curve, though single readings can be large; an effect the other way counts as inactive or inconclusive. Unless noted, on the % scale 0 is the no-effect control and ±100 the full control effect; potency means the concentration at half of the fitted maximal effect.

SMILES	HT1080-NT tox	KB-V1 cytotox	KB-3-1 tox	HT1080 IDH1KD tx
O=C(CSc1n[nH]c(=O)n1C1CC1)Nc1cc(Cl)ccc1Oc1ccccc1	-22%	16µM*	i	-19%
Cn1c(=O)cc(SCC(=O)N2CCN(c3ccccc3F)CC2)c2ccc(Cl)cc21	.	i	i	.
Clc1ccc(-c2nc(NCCN3CCOCC3)c3ccccc3n2)cc1	?	4.1µM*	i	?
CC1(C)CC(=O)C2=C(C1)N(c1ccc(F)cc1)C(N)=C(C#N)C2c1cccs1 (configuration not stated)	-2%	?	i	-1%
CCN1C(=O)c2cccc3c(S(=O)(=O)N4CCC(C)CC4)ccc1c23	-9%	2.1µM*	?	-16%
COc1cc([C@H]2c3[nH]c4ccccc4c3C[C@H]3C(=O)N4[C@@H](c5cc(OC)c(OC)c(OC)c5)c5[nH]c6ccccc6c5C[C@H]4C(=O)N23)cc(OC)c1OC	12µM*	i	i	15µM*
CCC(C)n1ncn(-c2ccc(N3CCN(c4ccc(O)cc4)CC3)cc2)c1=O (configuration not stated)	?	i	1.5µM*	?
Cc1ccccc1OCC(=O)Nc1ccc(-c2nc3cc(Cl)cc(Cl)c3o2)cc1	.	i	i	.
CCC(=O)N1CCc2cc(Br)cc(S(=O)(=O)CCC(=O)N(CC)Cc3ccccc3)c21	.	i	i	.
COc1ccc(CCNC(=O)Cn2c(=O)n(-c3ccc(OC)c(OC)c3)c(=O)c3ccccc32)cc1OC	.	?	i	.
Cc1onc(-c2ccccc2)c1C(=O)NC(=S)NNC(=O)c1ccccc1O	8.2µM*	?	?	5.2µM*
CCOc1cc(N2CCOCC2)c(OCC)cc1NC(=O)c1cccc(S(=O)(=O)N2CCOCC2)c1	13%	15µM*	i	?
CCCN(CCC)c1ccc(/C=C/c2sc3ccccc3[n+]2CCCCI)cc1	.	i	i	.
COc1cc(N/N=C(\C)c2ccc(O)c(C)c2)nc(-c2ccccc2)n1	21µM*	i	i	?
CCN1CCN(Cc2ccc(NC(=O)c3cc(NC(=O)c4cc(-c5ccc(OC)cc5)n[nH]4)cc(OC)c3)cc2C(F)(F)F)CC1	?	16µM*	i	?
Cc1ccc2c(c1C)NC(=O)CC2c1ccc(Cl)cc1Cl (configuration not stated)	.	?	i	.
CCCCn1c(SCC(=O)N2c3ccccc3Sc3ccccc32)nc2c1c(=O)n(C)c(=O)n2C	-29%	15µM*	16µM*	?
CCc1cc2c(N=Nc3c(O)[nH]c4ccccc34)ncnc2s1	-16%	6.5µM*	?	-1%
O=C(CSc1n[nH]c(-c2ccc(F)cc2)n1)NCc1ccccc1Cl	.	i	i	.
CC(NS(=O)(=O)c1ccccc1)C(c1cccs1)N1CCN(c2ccccc2)CC1 (configuration not stated)	?	6.5µM*	?	?
CSc1ccc(-c2nc3cccc(C)n3c2Nc2ccc(Cl)cc2)cc1	.	?	i	.
COc1cccc(/C=C/C(=O)c2cccc([N+](=O)[O-])c2)c1	7%	?	?	17%
CCN(CC)c1ccc(NC(=O)c2ccccc2F)cc1S(=O)(=O)Nc1ccccc1OC	3%	9.2µM*	i	-8%
CCOc1ccc(S(=O)(=O)NCc2ccccn2)cc1NC(=O)c1ccccc1	2.6µM*	6.5µM*	2.3µM*	3.3µM*
O=c1[nH]ncc(N/N=C/c2ccccc2)c1Cl	-16%	?	i	-10%
SMILES	HT1080-NT tox	KB-V1 cytotox	KB-3-1 tox	HT1080 IDH1KD tx
CCOc1ccc(NC(=O)C2(c3cccs3)CCOCC2)cc1	.	i	i	.
CC(=O)c1cccc(NS(=O)(=O)c2cc(-c3cnc(C4CC4)o3)ccc2C)c1	21µM*	?	?	23µM*
Cn1c(=O)c2cc(S(=O)(=O)NC(Cc3ccccc3)C(=O)Nc3ccc(F)cc3)ccc2n(C)c1=O (configuration not stated)	.	i	i	.
COc1ccc(C(=O)NC2CCCc3c2cnn3-c2cccc(C)c2C)o1 (configuration not stated)	21µM*	?	?	?
CC(C)[C@H](Nc1ccc(C(F)(F)F)cc1[N+](=O)[O-])C(=O)O	-3%	i	i	-7%
CN[C@H]1CCc2cc(OC)c(OC)c(OC)c2-c2ccc(OC)c(=O)cc21	0%	1.2µM*	0.029µM*	12%
CCOc1ccc(S(=O)(=O)NCc2cccnc2)cc1NC(=O)c1ccccc1	?	i	i	1%
Cc1ccsc1/C=C/C1=Cc2c(sc(NC(=O)CSc3n[nH]c(N)n3)c2C#N)C(C)(C)C1	22µM*	i	i	13µM*
CC(C)n1c(N2CCN(S(=O)(=O)c3cccc([N+](=O)[O-])c3)CC2)nc2ccccc21	-24%	18µM*	i	-26%
CCCN1C(=O)/C(=C/c2ccc3c(c2)OCO3)NC1=S	-1%	?	i	-2%
COc1cc2c(cc1OC)C(COc1ccc3c(C)cc(=O)oc3c1)N(C(=O)c1cccc(C)c1)CC2 (configuration not stated)	.	i	i	.
C(=Cc1cnc2ccccc2n1)c1ccc2c(c1)OCO2	-3%	15µM*	i	-13%
CC1Cc2ccccc2N1C(=O)CSc1nnc(-c2ccccc2Cl)o1 (configuration not stated)	.	i	i	.
Cc1ccc(-c2c(C)n3c4c(=O)n(C)c(=O)n(C)c4nc3n2-c2cccc(O)c2)cc1	.	18µM*	?	.
CC(=O)c1c(C)oc2ccc(NS(=O)(=O)c3ccc(C(C)C)cc3)cc12	.	?	21µM*	.
O=C(/C=C/c1ccccc1)NC(NC(=S)Nc1ccc(Cl)cc1)C(Cl)(Cl)Cl (configuration not stated)	?	?	?	18µM*
Cc1cccc(Cn2c(=O)n(CCCC(=O)NCc3ccccc3Cl)c(=O)c3ccccc32)c1	.	i	?	.
Oc1ccc(Cl)cc1C1=NNC(c2ccc(Cl)cc2)C1 (configuration not stated)	-18%	?	23µM*	?
O=C(NCCOc1cccc(Oc2ccccc2)c1)c1cc(-n2cnnc2)ccc1Cl	-15%	16µM*	i	?
Cc1ccc(Oc2ccc(S(=O)(=O)N3CCOCC3)cc2C(N)=O)c(-n2nc3ccccc3n2)c1	?	18µM*	6.5µM*	4.1µM*
O=C(NCC1CC1)c1ccc2nc(-c3ccoc3)c(-c3ccoc3)nc2c1	.	i	i	.
Cc1onc(-c2c(F)cccc2Cl)c1C(=O)Nc1sc2c(c1C(N)=O)CCC2	11µM*	?	?	14µM*
C=Cc1ccc(Cn2c(=O)n(-c3cccc(C)c3)c(=O)c3c2c2cc(C)ccc2n3C)cc1	.	i	i	.
Oc1c(CN2CCN(c3ccccc3)CC2)cc(Br)c2cccnc12	?	i	?	?
CCOC(=O)c1[nH]c(C)c(C(=O)NCc2ccccc2Cl)c1C	.	i	i	.
Cc1onc(-c2ccccc2)c1C(=O)Nc1sc2c(c1C(N)=O)CCC2	-29%	?	i	-1%
Cn1c(CS(=O)Cc2c(Cl)cccc2Cl)nnc1SCc1ccc(Cl)cc1 (configuration not stated)	-1%	5.2µM*	i	?
CC1(C(=O)NC2CCCCC2)CCC(=O)N1Cc1ccc2c(c1)OCO2 (configuration not stated)	20%	i	i	2%
